Assay results from PubChem BioAssay AID488890 (Southern Research Specialized Biocontainment Screening …, 2010).
Among all 320,000 compounds or so, about 1,300 (0.41%) were called active. Inconclusive results (about 3%) are left out. No rule for the calls is given here. Not all results are given here. Potency and affinity values are given separately.

Assay: growth inhibition of non-replicating M. tuberculosis (AID 488890);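 also: plate controls were DMSO cells for no effect and high antibiotic wells for full effect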
Settings: Mycobacterium tuberculosis non-replicating, at 25 µM, stronger effect = higher value

SMILES | inhibition
CN(Cc1nc2ccccc2c(=O)[nH]1)C(=O)c1ccc(S(=O)(=O)N(C)C)cc1 | -7.99%
Cc1ccc(Cc2c(C)c(C#N)c3[nH]c4ccccc4n3c2=O)cc1 | 55.7%
COc1ccc(S(=O)(=O)N2CCC(Nc3ccccc3Cl)CC2)cc1 | 35%
COc1ccc(NC(=O)CN(Cc2ccccc2)S(C)(=O)=O)c(OC)c1 | 6.99%
CO/N=C(\C)c1ncc(C(F)(F)F)cc1N1CCOCC1 | -6.77%
Cc1ccc(C(=O)NC(NCC2CCCO2)C(Cl)(Cl)Cl)cc1 (stereo not given) | -8.87%
CC1CCCN(CCCNC(=O)c2ccc(N3CCCC3=O)cc2)C1 (stereo not given) | -2.78%
O=C(CCC(=O)N1CCN(c2ccccc2)CC1)Nc1nnc(C2CCCCC2)s1 | -14.5%
O=C(CSc1nnc(COc2ccccc2F)n1-c1ccccc1)NC1CCS(=O)(=O)C1 (stereo not given) | -2.12%
Cc1ccc(NC(=S)N(CCN(C)C)Cc2cc3cc(C)ccc3[nH]c2=O)cc1 | 56.8%
COc1ccccc1CNC(=O)c1cnccn1 | 41.3%
COc1cc([N+](=O)[O-])cc(/C=N/NC(=O)c2cncc(Br)c2)c1O | 10.5%
O=C(N/N=C/c1ccc(Br)s1)c1ccccc1[N+](=O)[O-] | 88.6%
O=C(N/N=C\c1cc(Br)c(Br)o1)c1cncc(Br)c1 | -11.5%
O=C(N/N=C/c1ccc(Cl)s1)c1ccccc1[N+](=O)[O-] | 19.9%
Cc1ccc(-c2cc(C(=O)OCn3nnc4ccccc4c3=O)c3ccccc3n2)cc1 | -0.92%
CC1NC(=S)N(C2CCCCC2)C1=O (stereo not given) | 7.51%
O=C1c2ccccc2C(=O)N1C1CCCCC1 | -9.63%
COc1ccc2[nH]c(=O)c(CN(C(=O)c3cccnc3)c3ccc(C)c(C)c3)cc2c1 | -6.7%
Cc1cccc(-c2nnc(SCc3ccccc3)o2)c1 | 64.4%
O=C(O)c1ccc(CSc2nnc(-c3ccco3)o2)cc1 | 3.82%
O=C(O)c1cccc(CSc2nnc(-c3ccco3)o2)c1 | 3.8%

SMILES | inhibition
Brc1ccc(-c2nnc(-c3ccco3)o2)cc1 | 9.05%
COc1ccccc1N1CCN(CC(O)COCc2cccs2)CC1 (stereo not given) | -4.29%
Cc1c(NC(=O)c2ccccc2NC(=O)COc2ccccc2)cccc1C(=O)O | 4.87%
COc1cc2[nH]c(=O)n(C3CCCCC3)c(=O)c2cc1OC | 6.65%
COc1c[nH]n(-c2ccccc2)c(=O)c1=O | 3.41%
O=C(C1CC(=O)N(c2ccc(Cl)cc2)C1)N1CCOCC1 (stereo not given) | -7.5%
COc1ccc(OCC(=O)N/N=C2\CCCCc3ccccc32)cc1 | 22.5%
COc1ccc(OCC(=O)N/N=C2\CCCc3ccccc32)cc1 | 34.2%
Cc1c(Cl)c([N+](=O)[O-])nn1CC(=O)N1CCN(Cc2ccccc2)CC1 | -5.75%
O=C(COc1c(Cl)cccc1Cl)NN1C(=O)CSC1=S | 8.7%
CCCCCCCC(=O)N/N=C(\C)c1cccnc1 | -21.2%
C/C(=N\NC(=O)CCCNc1cccc(C)c1)c1ccncc1 | -0.79%
C/C(=N\NC(=O)CCCNc1ccccc1)c1ccncc1 | 1.29%
CCCCCCCCCC(=O)N/N=C(\C)c1cccnc1 | -3.96%
FC(F)C(F)(F)C1=CC(c2ccccc2)=NCCN1 | 12.6%
COc1ccc(CN(C(=O)c2ccco2)C2CCS(=O)(=O)C2)cc1 (stereo not given) | 1.18%
Cn1cccc1/C=N/NC(=O)c1cc(-c2cccs2)nc2ccccc12 | -12.1%
COc1ccc(CNC(=O)C(C)c2ccc([N+](=O)[O-])cc2)cc1 (stereo not given) | 36.2%
COc1ccc(N2CCN(S(=O)(=O)c3ccc4c(c3)CC(C)N4C(=O)C3CC3)CC2)cc1 (stereo not given) | -6.48%
O=C(OCC(=O)N1CCN(S(=O)(=O)c2ccc(Cl)cc2)CC1)c1ccc([N+](=O)[O-])o1 | 67.7%
O=C(COC(=O)c1ccc([N+](=O)[O-])o1)NCc1ccccc1 | 49.8%
Cn1c(N)c(C(=O)COC(=O)c2ccc([N+](=O)[O-])o2)c(=O)n(C)c1=O | 69.7%

SMILES | inhibition
CCc1ccc(C(=O)OCC(=O)c2c(N)n(CC(C)C)c(=O)n(C)c2=O)cc1 | 24.9%
O=C(OCC(=O)N1CCN(S(=O)(=O)c2ccccc2)CC1)c1ccc([N+](=O)[O-])o1 | 66.7%
COc1ccc(OC)c(C(=O)COC(=O)c2ccc([N+](=O)[O-])o2)c1 | 54.8%
O=C(COC(=O)c1ccc([N+](=O)[O-])o1)c1ccccc1 | 22.4%
COc1cc(C(=O)COC(=O)c2ccc([N+](=O)[O-])o2)cc(OC)c1OC | 34.7%
COc1ccccc1C(=O)N1CCC(C(=O)c2ccc(F)cc2)CC1 | 5.17%
O=C(O)C1CCCN(S(=O)(=O)c2ccccc2[N+](=O)[O-])C1 (stereo not given) | -3.19%
CC(=O)c1cccc(NC(=O)CCc2nnc3ccc(N4CCN(C)CC4)nn23)c1 | 1.24%
COC(=O)c1[nH]nc(C(=O)OC(C)(C)C)c1-c1ccccc1 | 0.97%
COc1ccc(C(=O)NCC(C)NC(=O)c2ccc(OC)c(Br)c2)cc1Br (stereo not given) | -0.81%
CCC(Oc1ccc(F)cc1)C(=O)N1CCCCCCC1 (stereo not given) | -13.2%
COCCNC(=O)CS(=O)(=O)Cc1nc(-c2ccc(C)cc2)oc1C | -26%
CCC(CO)Nc1ncnc2onc(-c3ccc(F)cc3)c12 (stereo not given) | -5.65%
Cc1nnsc1C(=O)N1CCN(c2cc(C(F)(F)F)ccn2)CC1 | 1.32%
Cc1ccc(N(C(=O)CS(=O)CC(=O)Nc2ccc(F)cc2)C(C)C(=O)NC(C)(C)C)cc1 (stereo not given) | -2.13%
CC1CCCCN1S(=O)(=O)c1ccc([N+](=O)[O-])cc1 (stereo not given) | -4.65%
Cc1ccc(NC(=O)COC(=O)Cn2c(C)csc2=O)cc1 | 7.46%
COCCn1c(C)cc(C(=O)COC(=O)c2ccc(S(=O)(=O)N(C)C)cc2)c1C | -12.9%
COCCn1c(C)cc(C(=O)COC(=O)c2cccc(O)c2)c1C | -6.95%
COc1ccc([N+](=O)[O-])cc1NC(=O)c1cncc(Br)c1 | 36.5%
CCOCCCNC(=O)C(c1ccccc1)N(Cc1ccc2c(c1)OCO2)C(=O)c1ccccc1O (stereo not given) | 4.13%
COC(=O)COc1cccc(NC(=O)c2cc(OC)cc(OC)c2)c1 | 58.8%

SMILES | inhibition
O=C(O)COc1cccc(NC(=O)c2ccccc2)c1 | -6.49%
Cc1cccc(C(=O)Nc2cccc(OC(=O)c3cccc(C)c3)c2)c1 | 51.4%
Cc1cccc(C(=O)Nc2cccc(OCC(=O)O)c2)c1 | -11.3%
Cc1cccc(N(C(=O)c2snc(C(N)=O)c2N)C(C(=O)NCc2ccccc2)c2ccncc2)c1 (stereo not given) | 11.8%
O=C(COc1ccc(-n2cnnn2)cc1)Nc1cccc(Cl)c1Cl | 5.43%
Cc1nnc(N/N=C/c2ccccc2C(F)(F)F)n1N | 3.91%
Cc1cc(Cl)nc(Cl)c1C(=O)NCCc1ccccc1 | 5.34%
CC(C)Cc1nnc(NC(=O)CCC(=O)Nc2ccc(Cl)cc2)s1 | 12.6%
CCc1nnc(NC(=O)CCS(=O)(=O)c2ccc(C)cc2)s1 | 77.7%
C=CCOC(=O)/C(=C\c1ccccc1)NC(=O)c1ccco1 | -12.7%
C[C@H](NC(=O)c1nc[nH]c1C(=O)N1CCN(C(=O)OC(C)(C)C)CC1)C(=O)OC(C)(C)C | -4.48%
O=[N+]([O-])c1ccc(OCCCCN2CCc3ccccc3C2)cc1 | 57.5%
COc1ccc(OCCCN2CCc3ccccc3C2)cc1 | 46.6%
Cc1cc2nc(/N=C(\N)NC(=O)N3c4ccccc4Sc4ccccc43)nc(C)c2cc1C | -20.4%
Cc1ccc2nc(N=C(N)N)nc(C)c2c1 | 30.9%
Cc1nc(/N=C(\N)NC(=O)c2ccccc2)nc2ccccc12 | -4.45%
Cc1ccc2nc(/N=C(\N)NC(=O)N3c4ccccc4Sc4ccccc43)nc(C)c2c1 | 10.2%
Cc1ccccc1Cn1cc(S(=O)(=O)c2ccc(C(C)C)cc2)c(=O)c2cc3c(cc21)OCO3 | 11.4%
Cc1ccc(S(=O)(=O)NC(CCc2ccccc2)CC(=O)C(C)(C)C)cc1 (stereo not given) | 0.24%
CCOC(=O)CN1C2=NCCCN2c2ccccc21 | 15.4%
O=C(Cc1ccc(Cl)cc1)Nc1cccnc1 | 30.9%
O=C(O)c1ccc(Nc2cc(Cl)c3nonc3c2[N+](=O)[O-])cc1 | 76%

SMILES | inhibition
O=C(O)c1ccccc1Nc1cc(Cl)c2nonc2c1[N+](=O)[O-] | 71.1%
CC(NC(=O)c1cc(S(=O)(=O)N2CCOCC2)ccc1N1CCCC1)c1ccc(Cl)c(Cl)c1 (stereo not given) | 4.97%
Cc1cccc(Cn2c(N3CCN(C)CC3)nc3c2c(=O)n(C)c(=O)n3C)c1 | -18%
CCOC(=O)c1c(NC(=O)COC(=O)c2ccccn2)sc(C)c1C | 37%
CCOC(=O)c1c(NC(=O)COC(=O)c2nccnc2N)sc2c1CCC2 | 26.4%
Cc1ccc(CN2C(=O)CSC2c2ccccc2F)cc1 (stereo not given) | 10.3%
CCCCCCn1c(COc2ccccc2F)nnc1SCC(=O)c1c(N)n(C)c(=O)n(C)c1=O | -10.3%
CC1=CS(=O)(=O)CC1Sc1nc(C)n[nH]1 (stereo not given) | -1.03%
Cc1ccc(O)c(C(=O)c2cnc3c(c2)c(=O)n(C)c(=O)n3C)c1 | -3.64%
O=C(Cn1ccc2cc(S(=O)(=O)N3CCCC3)ccc21)NCc1ccco1 | 21.9%
CN1C(=O)N(C)c2cccc3cccc1c23 | 0.15%
CN1C(=O)N(C)c2ccc(Br)c3cccc1c23 | 6.26%
OCC1(Cc2ccccc2)CCN(Cc2cnc(-c3cccc4ccccc34)nc2)CC1 | 4.25%
CCC(C)NC(=O)Cn1c(=O)sc2ccccc21 (stereo not given) | 1.3%
Cc1ccc2cccc(OCC(=O)Nc3cccc(S(=O)(=O)N4CCCC4)c3)c2n1 | 4.51%
O=C(CSc1nc2ccccc2nc1N1CCOCC1)Nc1ccccc1F | 6.49%
CCN(CC(=O)Nc1ccc(NC(C)=O)cc1)C(=O)c1cc(CN2C(=O)c3ccccc3C2=O)ccc1OC | -15%
Cc1c(Cl)cccc1NC(=S)N(C)CCC#N | -8.13%
COc1ccc(C(=O)C2CCCN(Cc3ccccn3)C2)c(OC)c1 (stereo not given) | 21.8%
COc1cccc(C(=O)C2CCCN(Cc3cccc(C)n3)C2)c1 (stereo not given) | 37.8%
COc1cccc(C(=O)C2CCCN(Cc3ccccn3)C2)c1 (stereo not given) | 23%
COc1ccc(C(=O)C2CCCN(Cc3cccc(C)n3)C2)c(OC)c1 (stereo not given) | 19.9%
